Activity calls are given as the source filed them. The calls were made as follows: active = hit-call score of the fitted dose curve at least 0.9, where 1 is the maximum; inactive = score below 0.9.
Experiment: ATG_NFI_CIS: Attagene CIS-FACTORIAL HepG2 Assay for human Nuclear Factor I (NFI) (AID 2282989)
Details: HepG2 cis-regulatory reporter, NFI response element transcription; actives raise or lower the signal
Procedure, shortened: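 Reporter transcripts were measured by RT-PCR with fluorescent primer extension and capillary electrophoresis 24 h post-treatment. HepG2 cells carried transiently transfected cis-regulated reporter constructs reporting endogenous factor activity; gain or loss fitted against DMSO baseline.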
In the case of CN1CN(C)CN(C)C1, the outcome is reported as “inactive”. For Cc1ccc2c(c1)OCC(=O)CO2, the outcome was “inactive”. For C=CC(=O)OCC(F)(F)C(F)(F)C(F)(F)C(F)(F)C(F)(F)C(F)(F)C(F)(F)C(F)F, the outcome was “inactive”. With C[Si](Cl)(Cl)CCC(F)(F)C(F)(F)C(F)(F)C(F)(F)C(F)(F)C(F)(F)F the outcome was “inactive”. In the case of CSc1ccc(O)cc1C, the outcome is reported as “inactive”. In the case of CCC(=O)OC(C)c1ccccc1 (stereo not drawn), the outcome is reported as “inactive”. With CCCCCCCCCCCCCCCCC the outcome was “inactive”. In the case of FC(F)(F)C(F)(F)C(F)(F)CC1CO1 (stereo not drawn), the outcome is reported as “inactive”. With CCCCCCCC/C=C\CCCCCCCC(=O)OCC(O)CO (stereo not drawn) the outcome was “inactive”. With C=C(C)CCCC the outcome was “inactive”. With OCCCC(F)(F)C(F)(F)C(F)(F)C(F)(F)C(F)(F)C(F)(F)C(F)(F)C(F)(F)F the outcome was “inactive”. For CNS(=O)(=O)C(F)(F)C(F)(F)C(F)(F)C(F)(F)C(F)(F)C(F)(F)C(F)(F)C(F)(F)F, the outcome was “inactive”. In the case of CCOC(C=C(C)CCC=C(C)C)OCC, the outcome is reported as “inactive”. In the case of CCCCCCCC/C=C\CCCCCCCC(=O)N(C)CC(=O)O, the outcome is reported as “inactive”. In the case of O=C1c2ccccc2C(=O)c2c(Cl)cccc21, the outcome is reported as “inactive”. With O=C(O)CCC(F)(F)C(F)(F)C(F)(F)F the outcome was “inactive”. For CC(C)CC=C(C=O)c1ccccc1, the outcome was “inactive”. For O=C(Cl)C(F)(F)C(F)(F)C(F)(F)C(F)(F)C(F)(F)C(F)(F)F, the outcome was “inactive”. In the case of OCC(O)CC(F)(F)C(F)(F)C(F)(F)C(F)(F)C(F)(F)C(F)(F)C(F)(F)C(F)(F)F (stereo not drawn), the outcome is reported as “inactive”. In the case of CCOC(=O)CCC(C)=O, the outcome is reported as “inactive”. In the case of CCC(C)CO (stereo not drawn), the outcome is reported as “inactive”. With NC(=O)C(F)(F)C(F)(F)C(F)(F)F the outcome was “inactive”. For OCCCCl, the outcome was “inactive”.

From PubChem BioAssay (EPA / NIEHS)
